HT1080-NT tox: kills 2HG-producing HT-1080-NT fibrosarcoma cells; HT-1080-NT fibrosarcoma viability, CellTiter-Glo ATP luminescence, 48 h; 1.6% of 360,000 active; AID 686970; Potency, µM (titrated, usually from 46.1 µM), without a hit: top-dose activity, negative = less viability, hits mostly cytotoxic;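 further: NT is the 2HG producing partner of a matched IDH1 knockdown line; potency means the concentration at half of the fitted maximal effect; 0% = DMSO-treated cells and -100% = media-only wells without cells; nearly all actives have a fitted effect of over 55% in size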
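Toxicity toward the 2HG-producing NT line was scored as %Activity, normalised to DMSO and no-cell wells, from CellTiter-Glo luminescence after 48 hours' treatment.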
KB-3-1 tox: KB-3-1 parental cell cytotoxicity | 1.4% of 400,000 active | AID 1347075 | KB-3-1 viability, CellTiter-Glo ATP luminescence, 72 h | Potency, µM (highest dose often 46.1 µM), hits mostly cytotoxic; further: potency means the concentration at half of the fitted maximal effect; nearly all actives have a fitted effect of over 60% in size
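Parental KB-3-1 viability, qHTS format: 72 h compound exposure, 37 °C; CellTiter-Glo; media-only wells and DMSO plates as controls; concentration-effect fits on corrected data.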
IL1B secr inh: inflammasome signaling inhibition, IL-1 beta readout; activity change, % at 57.5 µM; THP-1 LPS/ATP IL-1B secretion, AlphaLISA, 16 h; hits give low values; 4.7% of 360,000 active; AID 743279; in the data active means activity change below about -50%; inconclusive means mostly about -30% to -49%
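THP-1 cells pretreated 1 hr with compounds (up to 57.5 uM final), then stimulated with LPS (250 ng/mL final) plus ATP (1.25 mM final); secreted IL-1B measured by AlphaLISA after 16 hr, decreased signal indicating inhibition.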
KB-V1 MDR tox: kills drug-selected multidrug resistant KB-V1 cells | AID 1347076 | 3.4% of 400,000 active | KB-V1 MDR cells viability, CellTiter-Glo, 72 h | Potency, µM (top dose mostly 46.1 µM), usual class: cytotoxic; further: potency means the concentration at half of the fitted maximal effect; nearly all actives have a fitted effect of over 60% in size
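KB-V1, DMEM (no phenol red) + 10% FBS; cpd pin-transferred, titration series; 72 h, 37 degrees C; CellTiter-Glo, luminescence. Data normalized, curve-fit.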
HT1080 IDH1KD tx: toxicity to HT-1080 IDH1 knockdown cells (counter line); Potency, µM (titrated, usually from 46.1 µM), inactives show at the highest dose activity, negative = toxicity, hits mostly cytotoxic; 2% of 360,000 active; HT-1080 IDH1 knockdown viability, ATP luminescence, 48 h;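 further: potency means the concentration at half of the fitted maximal effect; 0% = DMSO wells and -100% = cell-free medium wells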
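Assay cells: HT-1080 with IDH1 knockdown, 750 per well, RPMI/5% FBS. Exposure: 48 h at 37 °C following 2 h pre-incubation. Read: CellTiter-Glo luminescence; fitted concentration-response, curve class assigned.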
Numbers without * were called inactive; i = inactive; ? = inconclusive; . = not tested or not shown; ! = a repeat was not active; [ ] = dose if it differs, or a comment. A selection: hits, their analogues and other compounds. The true share with any hit is near 8.8%. Unless noted, the call rests on the fitted dose curve; in most records, active means well fitted curve in the direction sought with a large enough effect; inconclusive means small, poorly fitted or top-dose-only effect, or another doubt; inactive means no such curve, though single readings can be large; an effect the other way counts as inactive or inconclusive. Unless noted, on the % scale 0 is the no-effect control and ±100 the full control effect.

SMILES | HT1080-NT tox | KB-3-1 tox | IL1B secr inh | KB-V1 MDR tox | HT1080 IDH1KD tx
Nc1nc2ccc(Cl)cc2cc1C(=O)NCCc1ccc(Cl)cc1Cl | 1% | i | 49 | ? | 2%
COc1ccccc1N(C)S(=O)(=O)c1ccc(C(=O)Nc2cc(OC)c(OC)c(OC)c2)cc1 | -11% | 16µM* | -17 | ? | -15%
COc1ccc(OC)c(CNc2ncnc3onc(-c4ccc(Cl)cc4)c23)c1 | . | 5.8µM* | . | 8.2µM* | .
CCOC(=S)SCC(=O)Nc1nc(-c2ccccc2)cs1 | ? | 6.5µM* | ? | ? | ?
Cc1sc2nc(C3CC3)nc(SCC(=O)NCc3ccco3)c2c1C | ? | i | 12 | ? | -10%
Cc1ccc(CSc2nnc(SCC(=O)N/N=C/c3c[nH]c4ccccc34)s2)cc1 | 21µM* | ? | 30 | i | 23µM*
CCOC(=O)[C@]12CCCC=C1N(Cc1cccc3ccccc13)C(=O)[C@H](CC(=O)N1CCSCC1)C2 | ? | i | -5 | 18µM* | -29%
Cc1ccc(S(=O)(=O)N(C)Cc2ccc(C(=O)N/N=C/c3ccc(OC(F)F)cc3OC(F)F)cc2)cc1 | 5% | ? | 7 | 5.8µM* | -27%
Cc1ccc(NC(=O)N2CCCc3ccccc32)cc1C | -11% | i | 10 | i | -16%
Cc1cc(C)cc(C(=O)Nc2ccc(N3CCN(S(C)(=O)=O)CC3)cc2)c1 | 0% | i | -22 | i | -1%
CCCN(CCC)CCNC(=O)c1cc2c(=O)n(C)c3ccccc3c2n1C | -13% | i | -63* | i | -15%
O=C(O)C(C=C(Cl)Cl)N1CCOCC1 (configuration not stated) | 3% | ? | 1 | i | -4%
COc1ccccc1NC(=O)CSc1nnc(-c2ccccc2C)o1 | . | i | . | i | .
C/C=C(/C)C(=O)O[C@H]1[C@@H](O)c2c(ccc3ccc(=O)oc23)OC1(C)C | -2% | ? | 0 | ? | -3%
COC1=C(Br)C(=O)c2nc(C)ccc2C1=O | -5% | i | -28 | i | -22%
CCCS(=O)(=O)c1c(S(=O)(=O)CCC)c2cc(-c3ccncc3)ccn2c1C(=O)OC | -19% | i | -69* | i | -13%
CC(C)(CNS(=O)(=O)c1ccc2ccccc2c1)N1CCOCC1 | 10% | i | -4 | i | 0%
O=C(CCS(=O)(=O)c1cc2c(cc1Cl)NC(=O)CO2)NCc1ccc(F)cc1 | -14% | i | 3 | i | -3%
CC(=O)N1CCN(c2ccc(NC(=O)c3ccc(C)cc3)cc2)CC1 | 14% | i | 16 | 18µM* | 8%
O=C(Nc1ccc2sccc2c1)Nc1nnc(-c2ccncc2)s1 | . | i | . | i | .
Nc1cc(=O)[nH]c(SCc2csc(-c3ccccc3)n2)n1 | -4% | ? | -12 | 16µM* | -2%
O=C(Nc1ccccc1C(F)(F)F)N1CCN(c2ccccn2)CC1 | 13% | i | -14 | i | 11%
CC(=O)c1ccc(Nc2nc(C(N)C3CCCCC3)cs2)cc1 (configuration not stated) | ? | i | . | i | -13%
CCc1ccc(OCC(O)CN2CCC(CN3C(=O)c4cccc5cccc(c45)C3=O)CC2)cc1 (configuration not stated) | -1% | 23µM* | -10 | ? | 8%
CCOc1ccccc1NS(=O)(=O)c1ccc2c(c1)n(C)c(=O)c(=O)n2C | 12% | i | -3 | ? | 7%
SMILES | HT1080-NT tox | KB-3-1 tox | IL1B secr inh | KB-V1 MDR tox | HT1080 IDH1KD tx
C=CCOc1ccc(CN(C)c2ccc(S(=O)(=O)N3CCN(C)CC3)cc2[N+](=O)[O-])cc1 | -10% | ? | -25 | 8.2µM* | -10%
Clc1ccc(CO/N=C/c2c(-c3ccccc3)nc3n2CCS3)c(Cl)c1 | -5% | i | 0 | 15µM* | -18%
Cc1ccc(Sc2ccc(S(=O)(=O)Nc3ccc(CC(=O)O)cc3)cc2)cc1C | -11% | i | 24 | i | -1%
Cc1ccc(S(=O)(=O)Nc2ccc3c(c2)nc(CCN2CCOCC2)n3C)cc1 | -2% | ? | ? | i | -11%
Cc1ccnc(NC(=O)/C=C/c2ccccc2Cl)c1 | -21% | i | -69* | ? | -17%
CC(=O)Nc1ccc(S(=O)(=O)NC2=C(N3CCN(Cc4ccccc4)CC3)C(=O)c3ccccc3C2=O)cc1 | ? | ? | -10 | 18µM*! | ?
O=C(Nc1cccc(Cl)c1)Nc1cccc(Cl)c1 | ? | i | -21 | ? | -21%
COc1ccc2nc(N3C(=O)CNC3=S)sc2c1 | -1% | ? | ? | 5.8µM* | 0%
CS(=O)(=O)N(CC(=O)Nc1cccc(Cl)c1Cl)c1ccccc1 | -10% | i | 13 | i | -1%
COCCn1c(C)cc(O)c(C(c2ccccc2F)N2CCN(c3ccccc3)CC2)c1=O (configuration not stated) | . | i | . | ? | .
O=C(/C=C\c1ccccc1[N+](=O)[O-])Nc1ccccc1 | 0% | i | 7 | ? | 2%
CCn1c(-c2ccccc2)c(C(=O)CCl)c2ccccc21 | ? | i | -108* | ? | 21µM*
CCN1C(=O)C(CC(=O)Nc2ccccc2)S/C1=N\c1ccccn1 (configuration not stated) | ? | ? | 15 | i | ?
O=C(NCCC(F)(F)F)c1cccc2c(-c3ccc(F)c(F)c3)coc12 | -2% | i | -16 | i | 5%
COc1cc(C)c(C2NC(=O)c3ccccc3N2)cc1C (configuration not stated) | 5.8µM* | 2.6µM* | 8 | ? | ?
Cc1ccc(Cl)cc1N1CCN(C(=O)CSc2ccsc2[N+](=O)[O-])CC1 | -8% | i | -11 | 5.2µM* | -3%
C=CCn1c(SCC(=O)NCc2ccco2)nc2ccccc2c1=O | -5% | i | 32 | i | 0%
CCOC(=O)/C(=N\Nc1ccccc1)P(=O)(c1ccccc1)c1ccccc1 | ? | i | . | 12µM* | -24%
O=C(c1ccccc1)c1ccc(OCC(O)CN2CCN(S(=O)(=O)N3CCCCC3)CC2)cc1 (configuration not stated) | -12% | 23µM* | -13 | 2.1µM* | ?
CC1CCCN(C(=O)c2ccc(S(=O)(=O)N3CCC(c4nc5ccccc5s4)CC3)cc2)C1 (configuration not stated) | ? | ? | -70* | ? | -6%[9.24 µM]
O=C(CSc1ccc(Cl)cc1)N1CCN(c2ncc(C(F)(F)F)cc2Cl)CC1 | ? | i | -21 | 15µM* | ?
COC(=O)[C@@]1(Cc2ccc(F)cc2)[C@H]2c3cc(C(=O)N4CCCC4)n(CCc4ccc(OC)c(Br)c4)c3C[C@H]2CN1C(=O)c1ccccc1 | 9% | 26µM* | -67* | ? | 1%

Compound activity as filed in PubChem BioAssay.
